ChEMBL document CHEMBL1157539, “Thousands of chemical starting points for antimalarial lead identification” (Nature, 2010)

System: HepG2
Experiment: GSK_TCMDC: Percent inhibition of human HepG2 cell line. Test compounds present at 10uM.
Assay type: functional

| SMILES | Inhibition |
| --- | --- |
| CC(C)(C)C(=O)Nc1ccc(N2CCN(C(c3ccccc3)c3ccccc3)CC2)c(Cl)c1 | 0% |
| COc1cc2ccccc2cc1CNCCCCCCNCc1cc2ccccc2cc1OC.CS(=O)(=O)O | 98% |
| O=C(/C=C/c1ccc(Cl)c(Cl)c1)N1CCC(CCN2CCC(c3c[nH]c4ccncc34)CC2)CC1 | 13% |
| CC1CN(Cc2ccc(-c3cccc(-c4nc5cc(F)ccc5[nH]4)c3)cc2)CC(C)O1.O=C(O)C(F)(F)F (stereo not given) | 28% |
| Cn1nc2ccc3ccccc3c2nc1=N.I | 100% |
| CC[C@H]1CN(Cc2cccc(O)c2)CC[C@H]1CCCc1ccnc2ccc(O)cc12 | 14% |
| CCc1c(CCNCCCCCCNCCc2ccc(OC)c(OC)c2C)ccc(OC)c1OC.Cl | 16% |
| CN1CC[C@@H](Oc2cc(CNC(=O)c3ccc(-c4ccc(Cl)cc4)s3)ccc2C(F)(F)F)C1.Cl | 40% |
| CCN(CCCN1CCCC1)c1cc(C)nc(Nc2ccc(Cl)cc2)n1.O=C(O)C(=O)O | 5% |
| COc1c(C2CCN(CCCCNC(=O)c3ccc(-c4ccc(Cl)cc4)c(OCC(N)=O)c3)CC2)ccc2c1CCCC2 | 43% |
| COc1ccc2ncc(F)c([C@H](O)CN3CCC(NCc4ccc5c(c4)OCCO5)CC3)c2c1.Cl | 1% |
| Cc1ccccc1N1CCN(c2ccc(C(=O)NC3CC3)cn2)CC1.O=C(O)C(F)(F)F | 14% |
| Cl.N=C(N)Nc1ccc(CCc2ccc(NC(=N)N)cc2)cc1 | 57% |
| CCn1c(-c2nonc2N)nc2c(-c3ccc(CO)o3)ncc(OCCCN)c21.O=C(O)C(F)(F)F | 0% |
| CN(C)CCCOc1ccc(CNCC(C)(C)c2nc(-c3ccc(Cl)c(O)c3)c(-c3ccncc3)[nH]2)cc1.Cl | 64% |
| C=CCOc1ccc2ccccc2c1CNCCCCCCNCc1c(OCC=C)ccc2ccccc12.CS(=O)(=O)O | 99% |
| CN(C)CCCOc1ccc(CN2CC[C@H](NC(=O)c3ccc(Cl)c(Cl)c3)C2)cc1Br.O=C(O)C(F)(F)F | 11% |
| Cc1cc(NC(=O)NCCN2CCC(NC(=O)c3ccc(C(F)(F)F)cc3)CC2)c2ccccc2n1.O=C(O)C(F)(F)F | 3% |
| CCOC(=O)c1c(C)n(-c2ccccc2)c2ccc(OC(=O)c3ccc(S(=O)(=O)N(CC)CC)cc3)cc12 | 0% |
| COc1ccc2ncc(C#N)c(CCN3CCC(NCc4cnc5c(c4)OCCO5)CC3)c2n1.Cl | 3% |

| SMILES | Inhibition |
| --- | --- |
| O=C(O)C(=O)O.Oc1c(CN2CCC(Cc3ccccc3)CC2)cc(Cl)c2cccnc12 | 49% |
| O=C(NCC1CC1)C1CCN(C(c2ccccc2)c2cc(F)cc(F)c2)CC1 (stereo not given) | 0% |
| CCOc1ccccc1CCNCC1CCN(CC2CCCCC2)CC1.O=C(O)C(F)(F)F | 35% |
| CCC(C)(C)C1CCc2nc(N)nc(N)c2C1.Cl (stereo not given) | 71% |
| COc1cc(Cc2cnc(N)nc2N)cc(OCCCCC2SC(=O)NC2=O)c1OC (stereo not given) | 0% |
| N#Cc1ccc(C(=O)NC2CCN(CCCCCNC(=O)/C=C/c3ccc(Cl)c(Cl)c3)CC2)cc1 | 13% |
| FC(F)(F)c1ccc2[nH]c(-c3ccc(-c4cccc(CNCc5ccccc5)c4)s3)nc2c1.O=C(O)C(F)(F)F | 15% |
| c1cc(Nc2nccc(-c3cnn4ncccc34)n2)cc(-c2cnco2)c1 | 54% |
| O=C(O)C1CC(=O)N(c2ccc(Cl)cc2)C1 (stereo not given) | 51% |
| Cc1c(C(=O)N2CCCC(C(F)(F)F)C2)sc2cccc(F)c12 (stereo not given) | 0% |
| Cc1cnc(C(=O)Nc2cccc(-c3ccc(-c4nc5cc(C(F)(F)F)ccc5[nH]4)s3)c2)cn1 | 35% |
| Cc1ccc2nc(-c3ccc(/C=C/C(=O)NC4CCN(Cc5ccccc5)CC4)cc3)[nH]c2c1C | 22% |
| c1ccc(Nc2nc(-c3ccccn3)cs2)nc1 | 45% |
| c1cncc(CN2CCCN(c3ccc4c(c3)CCN(Cc3ccc(-c5ncc[nH]5)cc3)CC4)CC2)c1 | 7% |
| NC(=O)c1cccc(C(=O)Nc2ccc(-c3cccc(-c4nc5cc(F)ccc5[nH]4)c3)cc2)c1 | 45% |
| CC(O)C1CCCCN1C(=O)c1cccc(-c2cccc(-c3nc4ccccc4[nH]3)c2)c1 (stereo not given) | 20% |
| CCCCCOc1ccc(C(O)C(CCC(CN2CCCCCC2)C(O)c2ccc(OCCCCC)cc2)CN2CCCCCC2)cc1.Cl (stereo not given) | 99% |
| COc1ccc(NC(=O)/C=C/c2ccccc2Cl)cc1OCCN1CCC(Cc2cc3ccccc3[nH]2)CC1.Cl | 56% |
| COc1nc2c(N3CCN(CCNCc4ccc5c(n4)NC(=O)CO5)CC3)ccnc2cc1F.Cl | 18% |
| O=C(NCCCN(Cc1ccc(F)cc1)c1ccccn1)C(c1cc2ccccc2o1)N1CCN(C(c2ccccc2)c2ccccc2)CC1 (stereo not given) | 14% |
